A selection: hits, their analogues and other compounds. The true share with any hit is near 21%.
Pf growth 96h – Primary qHTS for delayed death inhibitors of the malarial parasite plastid, 96 hour incubation | P. falciparum luciferase reporter growth, 96 h | Potency, µM (top dose mostly 28.7 µM), without a hit: top-dose activity change, negative = inhibition, actives largely listed as inhibitors | 6.9% of 320,000 active; note: potency is the fitted concentration of half-maximal effect; % is set by controls: 0 for no effect and ±100 for the full control effect
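Readout is luminescence from an integrated firefly luciferase in P. falciparum. Red cells, 2% hematocrit and 0.05% parasitemia final, were cultured with compound through two parasite generations (96 hours) at 37 C, 5% CO2.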
Cycloheximide cs – Cycloheximide Counterscreen for Small Molecule Inhibitors of Shiga Toxin; cell reporter, cycloheximide protein synthesis inhibition counterscreen; max response, %; 12% of 300,000 active; AID 2314, 2010; in the data active = max response mostly above about 13%, no sharp cut-off; inactive = mostly below about 14%; note: read at 38.3 µM for the half of the compounds with a filed dose; 0% is about no effect
Shiga toxin inh – A qHTS for Small Molecule Inhibitors of Shiga Toxin; Vero cells, Shiga toxin protein synthesis inhibition reporter; inhibition, % at 38.7 µM; 9.2% of 290,000 active; in the data active = inhibition mostly above about 28%, no sharp cut-off; inactive = mostly below about 43%; note: 0% is about no effect
NS1 function inh – qHTS Assay for Inhibitors of Influenza NS1 Protein Function | 0.4% of 270,000 active | Potency, µM (doses to about 46.1 µM), inactives show top-dose activity, positive = more growth; calls by dose curve; note: potency is the fitted concentration of half-maximal effect; actives are rising curves; nearly all actives have a fitted effect of over 50% in size
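Compounds were scored for reversing the slow growth caused by influenza A NS1 in S. cerevisiae, measured by optical density at 600 nm. Assay medium contained 2% galactose at pH 6.0; NS1-free yeast of the same strain were the positive control.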
Pf growth 48h – Primary qHTS for delayed death inhibitors of the malarial parasite plastid, 48 hour incubation; P. falciparum luciferase growth in erythrocytes, 48 h; Potency, µM (top dose mostly 28.7 µM), without a hit: at the highest dose activity change, negative = inhibition, actives largely listed as inhibitors; 5.9% of 310,000 active; AID 504832, 2011; note: potency is the fitted concentration of half-maximal effect; % is set by controls: 0 for no effect and ±100 for the full control effect
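Erythrocytes infected with P. falciparum carrying an integrated firefly luciferase reporter (2% hematocrit, 0.1% parasitemia final) were exposed to compounds in RPMI 1640 with 0.5% Albumax at 37 C, 5% CO2. Growth inhibition was scored as reduced luminescence.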
Numbers without * were called inactive; ? = inconclusive; . = not tested or not shown; [ ] = remark or other dose. Unless noted, calls come from the whole dose curve; as a rule, active = well fitted inhibition curve with a large enough effect; inconclusive = small, poorly fitted or top-dose-only effect, or another doubt; inactive = no such curve, though single readings can be large or run the other way.

SMILES	Pf growth 96h	Cycloheximide cs	Shiga toxin inh	NS1 function inh	Pf growth 48h
COc1ccc(C(=O)NNS(=O)(=O)c2ccc(OC)cc2)cc1	?	8.2	-16.1	9.4%	26.5%
Cc1c(/C=N\NC(=O)c2c[nH]c3ccccc23)cnn1C	14.0%[5.75 µM]	15.4*	46.3*	.	-10.8%
COc1ccc(-c2sc3ccccc3c2C#CCO)cc1	-21.3%	-0.9	11.9	-71.4%	40.2%
COc1ccc(-n2c3c(cc(C#N)c2=O)C(=O)CCC3)cc1	32.5%	10.9	-6.3	.	-2.6%
O=S(=O)(c1ccc(OCc2ccc(Br)cc2)cc1)N1CCOCC1	6.57µM*	.	.	.	-25.9%
CCc1ccccc1NC(=O)c1cc(S(=O)(=O)N(C)C)ccc1N1CCCC1	?	-1.5	-26.6	13.7%	?
O=C(COc1ccccc1C(=O)c1cnn(-c2ccccc2)c1)Nc1ccccc1	-9.9%	21.4*	77.8	-0.6%	128.3%
O=S(=O)(c1ccccc1Cl)N1CCCC(c2nc(-c3cccnc3)no2)C1 (centres undefined)	?	0.4	2.2	-5.3%	?
Nc1nc(Nc2cccc3ccccc23)nc(C2CCCC2=O)n1 (centres undefined)	3.7%	-2.5	26.5	-2.0%	3.8%
O=C(CCCCCC(=O)N(CCO)CCO)N(CCO)CCO	.	-0.8	-3.1	-10.7%	13.1µM*
COc1cc(NC(=O)c2ccc(Br)o2)ccc1NC(=O)c1ccccc1Cl	.	9.2	11.9	?	10.4µM*
CC1CN(Cc2csc(-c3ccc(Cl)cc3)n2)CC(C)O1 (centres undefined)	251.4%	47.3	116.8*	.	176.8%
O=C(Nc1ccc2ccccc2c1)c1cc(F)c(F)cc1Cl	0.0%	47.3*	109.6*	14.2%	202.6%
O=C(Nc1nc2ccccc2s1)c1ccccc1[N+](=O)[O-]	?	45.9*	59.5*	-0.2%	66.0%
CCCCCCCCCCCCCCCCCC(=O)OCC(C)O (centres undefined)	-3.0%	-1.8	-2.1	.	-0.9%
N=c1ccn2c(n1)O[C@H]1[C@@H](CO)[C@H](O)O[C@H]12	46.8%	.	.	.	-14.0%
COc1ccc(-n2cc3ccc([N+](=O)[O-])cc3n2)cc1	0.0%	36.6*	115.1*	-3.4%	161.0%
Cc1nn(C)cc1/C=C(/C#N)C(N)=O	3.1%	-5.6	-10.1	8.1%	11.2%
O=C(CCN1C(=O)c2ccccc2C1=O)N1CCCCCC1	?	13.0*	32.4	1.4%	15.6%
Cc1ccc(NS(=O)(=O)c2cc(NC(=O)c3ccc4c(c3)NC(=O)CS4)ccc2Cl)c(C)c1	7.38µM*	-1.8	-20.5	9.6%	-19.0%
CCc1nc(SCc2ccc(F)cc2)n[nH]1	-3.0%	31.2*	88.1*	4.5%	35.6%
O=C(CCNc1cccc(Cl)c1)c1cccs1	44.0%	32.8*	56.6*	-51.1%	-5.3%
CCOC(=O)c1c(C)[nH]c(C(=O)C(Cc2ccccc2)N(C)C)c1C (centres undefined)	.	20.1*	33.8	13.0%	?
CCn1cc(Cl)c(C(=O)Nc2ccc(OC)c(OC)c2)n1	-23.4%	21.1*	54.9*	.	24.5%
COc1ccc(S(=O)(=O)N2N=C(c3cccc(NS(C)(=O)=O)c3)CC2c2ccco2)cc1 (centres undefined)	13.1µM*	0.9	-4.7	10.8%	-10.9%
SMILES	Pf growth 96h	Cycloheximide cs	Shiga toxin inh	NS1 function inh	Pf growth 48h
O=C(NC1CC1)c1ccc(Cl)c(S(=O)(=O)N2CCOCC2)c1	0.5%	-2.2	-9.4	5.1%	?
COc1ccc(CNC(=O)C(c2ccco2)N(Cc2cccs2)C(=O)Cc2cccs2)cc1 (centres undefined)	?	1.7	-2.1	-13.4%	?
COc1ccc(OC)c(/C=N/NC(=O)c2ccc(=O)[nH]n2)c1	?	-1.8	-3.9	20.1%	10.8%
CC(C)(C)[C@@H]1C=C(C(N)=O)O[C@H](OCc2ccc(CO)cc2)C1	-11.6%	-3.7	-1.7	-1.1%	39.5%
Cc1ccc2nc(SCC(=O)Nc3cccc([N+](=O)[O-])c3)[nH]c2c1	17.4%	-2.4	-9.7	14.7%	9.2%
CC1(c2cc([N+](=O)[O-])cc([N+](=O)[O-])c2)CC(C)(C)N(C(=O)c2ccccc2)c2ccccc21 (centres undefined)	4.3%	-3.5	-8.4	14.8%	2.33µM*
CN(C)S(=O)(=O)c1ccc(C(=O)Oc2ccccc2)cc1	.	-2.1	4.7	?	1.3%
O=C(NCCNC(=O)c1ccccc1Br)c1ccccc1Br	?	0.8	-6.3	15.0%	3.4%
COc1cc(C(C[N+](=O)[O-])c2c(-c3ccccc3)cc3ccccn23)cc(OC)c1OC (centres undefined)	11.7µM*	16.0	32.7	28.5%	.
O=C(CN1CCN(c2cccc(Cl)c2)CC1)NC1CCCc2ccccc21 (centres undefined)	6.2%	-2.2	3.4	-11.5%	9.0%
Cc1ccc(NC(=O)C2=CCN(S(=O)(=O)c3ccc(F)cc3)CC2)c(C)c1	0.329µM*	-4.4	-8.1	2.6%	13.5%
Cc1ccc(OCC(=O)Nc2ccc3c(c2)OC(F)(F)O3)c([N+](=O)[O-])n1	59.7%	-0.5	-7.2	-6.7%	21.8%
Cc1cc(Cl)ccc1OCC(=O)NNC(=O)C1CCCO1 (centres undefined)	16.0%	14.2	18.3	.	17.1%
O=[N+]([O-])c1ccc(N/N=C\c2cccnc2)nc1	19.5%	5.9	7.5	3.9%	84.0%
CC1(C(=O)N/N=C/c2ccccc2)CC1(Br)Br (centres undefined)	?	17.6	16.4	2.1%	34.7%
CSc1cccc(NC(=O)CN(C)S(=O)(=O)c2ccc(F)cc2)c1	.	-2.5	4.2	-14.8%	-0.6%
COc1ccc(C)cc1NC(=S)NC(C)c1ccc(OC)c(OC)c1 (centres undefined)	-1.3%	-1.0	-7.3	-3.7%	?
CCOC(=O)c1cnn2c(C)cc(-c3ccccc3)nc12	?	36.1*	68.2*	-5.6%	63.2%
C=CCn1cccc(C(=O)Nc2ccc(SC)cc2)c1=O	42.8%	52.5*	93.5*	-11.7%	25.9%
O=C(NCc1ccco1)C(=O)NCC1OCCN1C(=O)c1ccc(Cl)cc1 (centres undefined)	-1.4%	-2.5	-7.0	-4.3%	5.3%
COc1ccc(OCc2cc(C(=O)N3CCN(C4CCCC4)CC3)no2)c(Cl)c1	?	42.0*	76.7*	-19.4%	-8.4%
Cc1ccsc1C(=O)OCC(=O)NC1CCS(=O)(=O)C1 (centres undefined)	-17.5%	-2.8	10.5	.	10.4%
NC(=NCc1ccco1)NC(=O)c1ccc(Cl)cc1	3.3%	25.5*	76.2*	-19.2%	44.1%
O=C(Cn1cnc2ccccc21)OCC(=O)N1CCc2ccccc2C1	?	2.5	6.7	-32.4%	1.0%

Screening results (PubChem)
